Hits are enriched below; roughly 1.3% of the tested compounds scored in any of these assays.
PKM2 act – qHTS Assay for Activators of Human Muscle isoform 2 Pyruvate Kinase; Pyruvate kinase PKM (Homo sapiens), P14618; purified PKM2, Kinase-Glo ATP luminescence, activation; response scale: 0% is enzyme alone, no compound; Potency, µM (titrated, usually from 57.5 µM), hits mostly activators; hit rate 0.34% among 260,000; AID 1631, 2009; also: nearly all actives have a fitted effect of over 55% in size
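Kinase-Glo luminescence reports ATP generated from ADP (0.1 mM) and PEP (0.5 mM) by purified hPK-M2 after 1 h at room temperature, pH 7.2 imidazole buffer; intermediate enzyme activity allows detecting inhibitors and activators.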
Apoferritin bind – qHTS Assay for Identification of Novel General Anesthetics | Potency, µM (doses to about 77.5 µM), usual class: inhibitors | apoferritin/1-aminoanthracene competitive binding, fluorescence | hit rate 0.074% among 350,000; also: nearly all actives have a fitted effect of over 20% in size
Target sequence (P02791 2-175 limits assumed): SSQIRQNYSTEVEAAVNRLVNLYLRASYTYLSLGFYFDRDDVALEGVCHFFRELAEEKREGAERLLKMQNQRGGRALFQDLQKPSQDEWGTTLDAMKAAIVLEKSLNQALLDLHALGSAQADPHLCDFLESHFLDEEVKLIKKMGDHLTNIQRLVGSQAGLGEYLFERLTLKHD
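Probe: 1-aminoanthracene (50% saturated, PBS). Protein: horse-spleen apoferritin, 10 uM. Incubation: 10 min, room temperature. Detection: 380 nm excitation, 535 nm emission. Analysis: normalized response, four-parameter Hill.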
TrxR1 inh – qHTS Assay for Inhibitors of Mammalian Selenoprotein Thioredoxin Reductase 1 (TrxR1): qHTS; Thioredoxin reductase 1, cytoplasmic (Rattus norvegicus), O89049; recombinant rTrxR1, NADPH fluorescence consumption, selenite substrate; Potency, µM (titrated, usually from 114 µM), actives largely listed as inhibitors; hit rate 1% among 390,000; AID 588453, 2011; also: nearly all actives have a fitted effect of over 65% in size
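Rat TrxR1 (90 nM in the dispensed reagent) was pre-reduced with 400 uM NADPH for 5 min at room temperature, then incubated with compound for 15 min. After 400 uM selenite was added, NADPH fluorescence (Ex 340/Em 450 nm) was followed for 8 min.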
GALK inhibitor – qHTS Assay for Inhibitors of Human Galactokinase (GALK); P51570; Purified GALK, Kinase-Glo residual ATP luminescence; Potency, µM (series often up to 57.5 µM), hits mostly inhibitors; hit rate 0.007% among 270,000; AID 1868, 2009
Target sequence (P51570 whole entry, looked up): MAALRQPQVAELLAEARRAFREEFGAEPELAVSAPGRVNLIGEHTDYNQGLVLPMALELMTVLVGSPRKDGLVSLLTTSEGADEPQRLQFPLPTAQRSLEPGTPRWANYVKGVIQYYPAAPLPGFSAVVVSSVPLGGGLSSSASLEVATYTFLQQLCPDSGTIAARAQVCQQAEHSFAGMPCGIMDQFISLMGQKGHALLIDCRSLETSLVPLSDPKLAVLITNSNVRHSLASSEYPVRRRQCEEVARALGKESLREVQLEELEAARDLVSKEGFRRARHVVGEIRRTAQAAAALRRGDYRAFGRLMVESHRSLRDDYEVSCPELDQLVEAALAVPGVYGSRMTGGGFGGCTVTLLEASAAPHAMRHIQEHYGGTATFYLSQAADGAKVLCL
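Human GALK (5 nM) with 35 uM ATP and 100 uM galactose in 20 mM HEPES pH 8.0, 5 mM MgCl2, 60 mM NaCl, 1 mM DTT, 0.01% BSA. After 1 h at room temperature, leftover ATP was read by Kinase-Glo Plus luminescence.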
TrxR1 substrate – qHTS Assay for Substrates of Mammalian Selenoprotein Thioredoxin Reductase 1 (TrxR1): qHTS | Potency, µM (series often up to 114 µM) | Thioredoxin reductase 1, cytoplasmic (Rattus norvegicus), O89049 | purified TrxR1 substrate turnover, NADPH consumption readout | hit rate 0.01% among 390,000; also: nearly all actives have a fitted effect of over 50% in size
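Rat TrxR1, dispensed at 90 nM, was prereduced with 400 uM NADPH (final) for 5 min at ~22 deg C, then incubated with compound 15 min before 400 uM selenite. A first-read NADPH fluorescence drop versus no-compound background flagged substrates.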
mIDH1 inhibitor – qHTS for Inhibitors of mutant isocitrate dehydrogenase 1 (IDH1): qHTS | Isocitrate dehydrogenase [NADP] cytoplasmic (Homo sapiens), O75874 | IDH1-R132H enzyme, NADPH consumption, diaphorase/resazurin fluorescence | Potency, µM (highest dose often 76.6 µM), most hits filed as inhibitors | hit rate 0.093% among 390,000; also: nearly all actives have a fitted effect of over 65% in size
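IDH1-R132H (0.5 ug/mL dispensed) in pH 7.5 Tris buffer was preincubated 30 min with compound, then given a substrate mix of 0.016 mM NADPH and 2 mM alpha-KG for 80 min at room temperature; remaining NADPH was read by diaphorase/resazurin fluorescence.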
Each line names hits and unclear results; the compound was inactive in the other large screens; ! = not active in a repeat. Calls follow the shape of the dose curve; as a rule, active = well fitted curve in the direction sought with a large enough effect; inconclusive = small, poorly fitted or top-dose-only effect, or another doubt; inactive = no such curve, though single readings can be large; an effect the other way counts as inactive or inconclusive.

CC1=Nc2ccccc2/C1=C/c1c(O)[nH]c(=O)[nH]c1=O	TrxR1 inh inconclusive
Cc1ccc2cc(C=C(C#N)C#N)c(Cl)nc2c1	TrxR1 inh 25µM
ClCCN(CCCl)/C(=C\c1ccccc1)c1ccnc2ccccc12	TrxR1 inh inconclusive (no result: PKM2 act, Apoferritin bind, GALK inhibitor, mIDH1 inhibitor)
CCc1ccc(C(=O)NN(C(=O)c2cc(C)cc(C)c2)C(C)(C)C)cc1	none (no result: TrxR1 inh, GALK inhibitor, TrxR1 substrate, mIDH1 inhibitor)
Cn1c(O)c(C2=NNC(c3ccc(Cl)cc3)C2)c(=O)n(C)c1=O (stereo unspecified)	none
CC(C)C[C@H]1C(=O)N2CCC[C@H]2[C@]2(O)O[C@](NC(=O)[C@@H]3C=C4c5cccc6[nH]cc(c56)C[C@H]4N(C)C3)(C(C)C)C(=O)N12	TrxR1 inh 16µM (no result: PKM2 act, Apoferritin bind, GALK inhibitor)
COc1ccc(S(=O)(=O)NCCc2sc3nc(-c4ccc(C)cc4)nn3c2C)cc1F	Apoferritin bind inconclusive (no result: PKM2 act, GALK inhibitor)
CN1C(=O)/C(=C/c2ccc(Cl)s2)C(=O)NC1=S	TrxR1 inh 8.9µM
CC1OC(O[C@H]2C[C@@H](O)[C@]3(CO)[C@H]4[C@H](O)C[C@]5(C)[C@@H](C6=CC(=O)OC6)CC[C@]5(O)[C@@H]4CC[C@]3(O)C2)C(O)C(O)C1O (stereo partly specified)	none (no result: PKM2 act, Apoferritin bind, GALK inhibitor, mIDH1 inhibitor)
Cc1ccc(/C=C2/C(=O)NC(=O)N(CC3CCCO3)C2=O)s1 (stereo unspecified)	PKM2 act inconclusive, TrxR1 inh 50µM
CC(C)C(=O)NC(Oc1ccccc1Cl)C(Cl)(Cl)Cl (stereo unspecified)	Apoferritin bind inconclusive, TrxR1 inh 8.9µM
CCOP(=O)(C1=C(O)C(=O)C(C(C)(C)C)=CC1=O)c1ccccc1 (stereo unspecified)	TrxR1 inh 4.5µM
CC(=O)Nc1ccc(OC(=O)N2CCN(/[N+]([O-])=N/Oc3ccc([N+](=O)[O-])cc3[N+](=O)[O-])CC2)cc1	TrxR1 inh inconclusive (no result: PKM2 act, Apoferritin bind, GALK inhibitor, mIDH1 inhibitor)
Oc1c(C(Nc2cccnc2)c2ccccc2F)ccc2cccnc12 (stereo unspecified)	TrxR1 inh 1.4µM (no result: PKM2 act, Apoferritin bind, GALK inhibitor, mIDH1 inhibitor)
C=CCN1C(=O)/C(=C/c2ccc(Br)s2)C(=O)NC1=S	PKM2 act inconclusive, Apoferritin bind inconclusive, TrxR1 inh 6.3µM
C[C@@H]1C[C@@H]2[C@H]([C@H]3C=C(COC(=O)c4ccccc4)[C@@H](O)[C@]4(O)[C@@H](O)C(OC(=O)c5ccccc5)=C[C@@]14C3=O)C2(C)C	none (no result: PKM2 act, TrxR1 inh, GALK inhibitor, TrxR1 substrate, mIDH1 inhibitor)
CN[C@@H](C)[C@H](O)c1ccccc1	TrxR1 inh 25µM! (no result: PKM2 act, Apoferritin bind, GALK inhibitor, mIDH1 inhibitor)
Oc1cccc2cccnc12	none (no result: GALK inhibitor, mIDH1 inhibitor)
Cc1ccsc1/C=C1\C(=O)NC(=S)N(C)C1=O	TrxR1 inh 32µM
O=C(Nc1ccc2nc(SCC(=O)N3CCOCC3)sc2c1)c1ccc(Cl)cc1	none (no result: PKM2 act, GALK inhibitor)
O=[N+]([O-])c1cc(C(F)(F)F)c(Cl)c([N+](=O)[O-])c1Nc1ncc(C(F)(F)F)cc1Cl	TrxR1 inh inconclusive (no result: PKM2 act, Apoferritin bind, GALK inhibitor, mIDH1 inhibitor)
CC1OC(O[C@H]2C[C@@H](O)[C@]3(CO)[C@@H]4C(CC[C@]3(O)C2)[C@@]2(O)CC[C@H](C3=CC(=O)OC3)[C@@]2(C)C[C@H]4O)C(O)C(O)C1O (stereo partly specified)	none (no result: PKM2 act, TrxR1 inh, GALK inhibitor, TrxR1 substrate, mIDH1 inhibitor)
CCCCCC1CC(CC#CCN2CCOCC2)C(=O)O1 (stereo unspecified)	TrxR1 inh 45µM
CN(C(=O)Cc1ccc(Cl)c(Cl)c1)C(CN1CCCC1)c1cccc(N=C=S)c1 (stereo unspecified)	none (no result: PKM2 act, TrxR1 inh, GALK inhibitor, TrxR1 substrate, mIDH1 inhibitor)
COCCCNC(=O)c1c(N)n(Cc2ccco2)c2nc3ccccc3nc12	PKM2 act 25µM, TrxR1 inh inconclusive
CCOc1ccc2cc(C#N)c(=O)oc2c1	none (no result: PKM2 act, TrxR1 inh, GALK inhibitor, TrxR1 substrate, mIDH1 inhibitor)
Cc1ccc(S(=O)(=O)Oc2ccccc2C=C2C(=O)N(C)C(=O)N(C)C2=O)cc1	TrxR1 inh 50µM
CCOc1ccc(C2CC(c3c(O)n(C)c(=O)n(C)c3=O)=NN2)cc1 (stereo unspecified)	none
[Hg+][c]1ccccc1	TrxR1 inh inconclusive (no result: PKM2 act, Apoferritin bind, GALK inhibitor, mIDH1 inhibitor)
